# Several values for one entry are separate records, joined by “and”; a condition that tells them apart may be missing. Equal entries are not always repeated. Among all 5,500 compounds or so, about 2,000 (36%) were called active. Inconclusive results (about 18%) are left out. The list shows a part of the results. Values without a mark were called inactive. Rule as the data show it: active = normalized growth mostly below about 0.91 (no sharp cut-off); inconclusive = no clear call, values can overlap the other calls; inactive = mostly above about 0.92.
# Assay: chemical genetic growth profiling, strain panel (AID 1159580);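 also: tested at 20 µM; growth read once vehicle control cultures reached saturation at 30 °C; 1 = growth at the plate median or of vehicle wells; lower values mean less growth of the strain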
# Details: S. cerevisiae deletion strains, growth OD
smiles,measurement,setting,value
C#C[C@]1(O)CCC2C3CCC4=CC(=O)CC[C@@H]4C3CC[C@@]21CC (some centres undefined),normalized growth,"locus YAL021C, strain ccr4, hits give low values",0.986
same,normalized growth,"locus YAL026C, strain drs2, hits give low values",0.972
same,normalized growth,"locus YAL030W, strain snc1, hits give low values",1
same,normalized growth,"locus YBL061C, strain skt5, hits give low values",0.987
same,normalized growth,"locus YBR009C, strain hhf1, hits give low values",0.985
same,normalized growth,"locus YBR021W, strain FUR4, hits give low values",1
same,normalized growth,"locus YBR023C, strain chs3, hits give low values",0.983
same,normalized growth,"locus YBR171W, strain sec66, hits give low values",0.992
same,normalized growth,"locus YBR229C, strain ROT2, hits give low values",0.984
same,normalized growth,"locus YBR231C, strain swc5, hits give low values",1.01
same,normalized growth,"locus YBR279W, strain paf1, hits give low values",0.998
same,normalized growth,"locus YCL011C, strain gbp2, hits give low values",1
same,normalized growth,"locus YCL016C, strain dcc1, hits give low values",0.988
same,normalized growth,"locus YCL029C, strain bik1, hits give low values",0.981
same,normalized growth,"locus YCL061C, strain MRC1, hits give low values",0.991
same,normalized growth,"locus YCL069W, strain vba3, hits give low values",0.995
same,normalized growth,"locus YCR088W, strain abp1, hits give low values",0.999
same,normalized growth,"locus YDL005C, strain med2, hits give low values",0.987
same,normalized growth,"locus YDL035C, strain GPR1, hits give low values",0.979
same,normalized growth,"locus YDL040C, strain nat1, hits give low values",0.99
same,normalized growth,"locus YDL074C, strain BRE1, hits give low values",1.04
same,normalized growth,"locus YDL101C, strain DUN1, hits give low values",0.987
same,normalized growth,"locus YDL134C, strain PPH21, hits give low values",0.974
same,normalized growth,"locus YDL185W, strain tfp1, hits give low values",0.982
same,normalized growth,"locus YDL192W, strain arf1, hits give low values",0.986
same,normalized growth,"locus YDR001C, strain nth1, hits give low values",1
same,normalized growth,"locus YDR069C, strain doa4, hits give low values",0.979
same,normalized growth,"locus YDR101C, strain arx1, hits give low values",0.988
same,normalized growth,"locus YDR137W, strain rgp1, hits give low values",0.82 (active)
same,normalized growth,"locus YDR150W, strain NUM1, hits give low values",1.01
same,normalized growth,"locus YDR159W, strain sac3, hits give low values",0.978
same,normalized growth,"locus YDR162C, strain NBP2, hits give low values",0.997
same,normalized growth,"locus YDR195W, strain ref2",1.05
same,normalized growth,"locus YDR297W, strain sur2, hits give low values",0.993
same,normalized growth,"locus YDR318W, strain mcm21, hits give low values",0.976
same,normalized growth,"locus YDR334W, strain swr1, hits give low values",1.01
same,normalized growth,"locus YDR335W, strain msn5, hits give low values",1
same,normalized growth,"locus YDR388W, hits give low values",0.992
same,normalized growth,"locus YDR392W, strain spt3, hits give low values",0.828
same,normalized growth,"locus YDR502C, strain sam2, hits give low values",0.984
same,normalized growth,"locus YEL003W, strain gim4, hits give low values",0.967
same,normalized growth,"locus YEL037C, strain rad23, hits give low values",0.983
same,normalized growth,"locus YEL061C, strain CIN8 (second series), hits give low values",1
same,normalized growth,"locus YEL061C, strain CIN8, hits give low values",1.01
same,normalized growth,"locus YER015W, strain faa2, hits give low values",1.01
same,normalized growth,"locus YER016W, strain bim1, hits give low values",0.993
same,normalized growth,"locus YER110C, hits give low values",0.999
same,normalized growth,"locus YER111C, strain swi4, hits give low values",0.997
same,normalized growth,"locus YER155C, strain BEM2 (second series), hits give low values",0.997
same,normalized growth,"locus YER155C, strain BEM2, hits give low values",0.99
same,normalized growth,"locus YER167W, strain BCK2, hits give low values",0.991
same,normalized growth,"locus YFR010W, strain ubp6, hits give low values",0.991
same,normalized growth,"locus YGL078C, strain dbp3, hits give low values",0.989
same,normalized growth,"locus YGL086W, strain mad1, hits give low values",1
same,normalized growth,"locus YGL167C, strain pmr1, hits give low values",0.995
same,normalized growth,"locus YGL173C, strain kem1, hits give low values",0.979
same,normalized growth,"locus YGL227W, strain vid30, hits give low values",1.01
same,normalized growth,"locus YGL240W, strain doc1, hits give low values",0.991
same,normalized growth,"locus YGL248W, strain PDE1, hits give low values",0.993
same,normalized growth,"locus YGL253W, strain hxk2, hits give low values",0.995
same,normalized growth,"locus YGR135W, strain pre9, hits give low values",0.975
same,normalized growth,"locus YGR229C, strain SMI1, hits give low values",1.01
same,normalized growth,"locus YGR252W, strain gcn5, hits give low values",1.06
same,normalized growth,"locus YHR013C, strain ard1, hits give low values",1.01
same,normalized growth,"locus YHR027C, strain rpn1, hits give low values",1.01
same,normalized growth,"locus YHR030C, strain SLT2, hits give low values",0.995 and 0.955
same,normalized growth,"locus YHR079C, strain IRE1 (second series), hits give low values",0.979
same,normalized growth,"locus YHR079C, strain IRE1, hits give low values",0.955
same,normalized growth,"locus YHR094C, strain hxt1, hits give low values",1
same,normalized growth,"locus YHR129C, strain ARP1, hits give low values",0.996
same,normalized growth,"locus YHR142W, strain chs7, hits give low values",0.997
same,normalized growth,"locus YHR200W, strain rpn10, hits give low values",0.984
same,normalized growth,"locus YIL066C, strain RNR3, hits give low values",0.995
same,normalized growth,"locus YIL073C, strain SPO22, hits give low values",0.944
same,normalized growth,"locus YIL125W, strain kgd1, hits give low values",0.998
same,normalized growth,"locus YIR030C, strain dcg1, hits give low values",0.982
same,normalized growth,"locus YJL092W, strain hpr5, hits give low values",0.998
same,normalized growth,"locus YJL095W, strain BCK1 (second series), hits give low values",1.01
same,normalized growth,"locus YJL095W, strain BCK1, hits give low values",0.988 and 0.951
same,normalized growth,"locus YJL115W, strain asf1, hits give low values",1
same,normalized growth,"locus YJL129C, strain trk1, hits give low values",0.986
same,normalized growth,"locus YJL134W, strain LCB3, hits give low values",0.995
same,normalized growth,"locus YJL154C, strain vps35, hits give low values",0.993
same,normalized growth,"locus YJL164C, strain tpk1, hits give low values",0.988
same,normalized growth,"locus YJL166W, strain qcr8, hits give low values",0.991
same,normalized growth,"locus YJL168C, strain set2, hits give low values",0.99
same,normalized growth,"locus YJL187C, strain SWE1 (second series), hits give low values",0.988
same,normalized growth,"locus YJL187C, strain SWE1, hits give low values",0.997
same,normalized growth,"locus YJR043C, strain POL32, hits give low values",1.01

# From PubChem BioAssay AID1159580 (chemical genetic matrix, 2015)
